# Measured values reported in the supplement of paper PMC10849652.
# The full data set covers some 7,900 targets. This sample favours those with a hit. About 0.6% of all pairs of compound and target were hits. Values without a mark were called inactive.
# Key:
# Assay in all cases: log2 fold change, soluble protein after heating vs DMSO (PISA); higher = thermal stabilisation; K562 cells, 10 uM, 30 min; active = over 0.2 and 3.5 SD of the protein, either way, in both replicates (recomputed)
# [1] = compound: CC[C@@H]1C(=O)N(C)c2cnc(Nc3ccc(C(=O)NC4CCN(C)CC4)cc3OC)nc2N1C1CCCC1
# Outline: (§1)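 Quantification of soluble protein used TMTpro 16plex LC-MS/MS, with channel sums equalised. Samples were the supernatant after 21,000xg for 90 min of pooled aliquots from K562 cells (2×10^6 cells/mL) treated with 10 μM compound for 30 min, heated for 3 min over 48°C-58°C, and extracted in PBS with 0.5% NP-40 at 4°C. Values, from duplicates, describe thermal stability against control samples on a log2 fold-change scale.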
# volasertib = compound: CC[C@@H]1C(=O)N(C)c2cnc(Nc3ccc(C(=O)N[C@H]4CC[C@H](N5CCN(CC6CC6)CC5)CC4)cc3OC)nc2N1C(C)C [volasertib]
# Outline: as §1
# [2] = compound: CC[C@H](C)N1C=C(C2=C(C=C(C=C21)C3=CN=C(C=C3)N4CCNCC4)C(=O)NCC5=C(C=C(NC5=O)C)C)C
# Outline: as §1
# epoxomicin = compound: CC[C@H](C)[C@@H](C(=O)N[C@@H]([C@@H](C)O)C(=O)N[C@@H](CC(C)C)C(=O)[C@]1(CO1)C)NC(=O)[C@H]([C@@H](C)CC)N(C)C(=O)C [epoxomicin]
# Outline: as §1
# [3] = compound: CCn1c(C(=O)N(C2CC2)C2CC2)cc2c3c(ncn3C)c(Nc3cc(C)n(C)n3)nc21
# Outline: as §1
# [4] = compound: CCn1cc(-c2ccnc3[nH]c(-c4cccc(CN(C)C)c4)cc23)c(-c2ccc(NC(=O)N(C)C)cc2)n1
# Outline: as §1
# [5] = compound: CN(C)CC(=O)Nc1ccc2[nH]c(=O)c3ccccc3c2c1
# Outline: as §1
# rosiglitazone = compound: CN(CCOC1=CC=C(C=C1)C[C@H]2C(=O)NC(=O)S2)C3=CC=CC=N3 (racemic) [rosiglitazone]
# Outline: as §1
# [6] = compound: CN1C2=C(C3=C1C(=O)N(N=C3)CC4=CC(=CC=C4)N)SC(=C2)S(=O)C
# Outline: as §1
# [7] = compound: CN1CCC(CNc2ccc3ncc(-c4cccc(OC(F)(F)F)c4)n3n2)CC1
# Outline: as §1
# saracatinib = compound: CN1CCN(CCOc2cc(OC3CCOCC3)c3c(Nc4c(Cl)ccc5c4OCO5)ncnc3c2)CC1 [saracatinib]
# Outline: as §1
# sotrastaurin = compound: CN1CCN(c2nc(C3=C(c4c[nH]c5ccccc45)C(=O)NC3=O)c3ccccc3n2)CC1 [sotrastaurin]
# Outline: as §1
# alvocidib = compound: CN1CC[C@H](c2c(O)cc(O)c3c(=O)cc(-c4ccccc4Cl)oc23)[C@H](O)C1 [alvocidib]
# Outline: as §1
# Tubastatin A = compound: CN1CCc2c(c3ccccc3n2Cc2ccc(C(=O)NO)cc2)C1 [Tubastatin A]
# Outline: as §1
# [8] = compound: CNC(=O)C1=CC=CC=C1NC2=NC(=NC=C2Cl)NC3=C(C=C(C=C3)N4CCOCC4)OC
# Outline: as §1
# defactinib = compound: CNC(=O)c1ccc(Nc2ncc(C(F)(F)F)c(NCc3nccnc3N(C)S(C)(=O)=O)n2)cc1 [defactinib]
# Outline: as §1
# rucaparib = compound: CNCc1ccc(-c2[nH]c3cc(F)cc4c3c2CCNC4=O)cc1 [rucaparib]
# Outline: as §1
# [9] = compound: CNc1nc(-c2ccc3c(N)n[nH]c3c2)cc(N2C[C@@H](C(=O)NC3CCCCC3)CC[C@H]2C)n1
# Outline: as §1
# encorafenib = compound: COC(=O)N[C@@H](C)CNc1nccc(-c2cn(C(C)C)nc2-c2cc(Cl)cc(NS(C)(=O)=O)c2F)n1 [encorafenib]
# Outline: as §1
# [10] = compound: COC(=O)[C@H](CCSC)NC(=O)C1=C(C=C(C=C1)NC[C@H](CS)N)C2=CC=CC=C2
# Outline: as §1
# Sequence of UniProt Q8IV08 (Q8IV08 whole entry, looked up): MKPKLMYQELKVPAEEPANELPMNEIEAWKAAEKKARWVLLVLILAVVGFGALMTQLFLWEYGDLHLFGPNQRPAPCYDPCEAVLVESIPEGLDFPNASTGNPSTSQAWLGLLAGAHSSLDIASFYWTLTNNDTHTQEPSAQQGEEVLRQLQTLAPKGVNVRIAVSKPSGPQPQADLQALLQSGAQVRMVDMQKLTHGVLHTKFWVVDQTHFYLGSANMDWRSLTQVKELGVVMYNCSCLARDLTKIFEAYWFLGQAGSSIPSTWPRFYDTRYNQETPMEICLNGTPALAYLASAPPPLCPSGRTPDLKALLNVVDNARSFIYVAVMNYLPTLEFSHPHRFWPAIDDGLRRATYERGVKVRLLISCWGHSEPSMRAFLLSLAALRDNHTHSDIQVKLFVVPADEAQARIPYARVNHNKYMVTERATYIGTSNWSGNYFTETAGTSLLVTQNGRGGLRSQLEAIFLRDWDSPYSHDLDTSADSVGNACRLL
# Sequence of UniProt Q8WXF1 (Q8WXF1 whole entry, looked up): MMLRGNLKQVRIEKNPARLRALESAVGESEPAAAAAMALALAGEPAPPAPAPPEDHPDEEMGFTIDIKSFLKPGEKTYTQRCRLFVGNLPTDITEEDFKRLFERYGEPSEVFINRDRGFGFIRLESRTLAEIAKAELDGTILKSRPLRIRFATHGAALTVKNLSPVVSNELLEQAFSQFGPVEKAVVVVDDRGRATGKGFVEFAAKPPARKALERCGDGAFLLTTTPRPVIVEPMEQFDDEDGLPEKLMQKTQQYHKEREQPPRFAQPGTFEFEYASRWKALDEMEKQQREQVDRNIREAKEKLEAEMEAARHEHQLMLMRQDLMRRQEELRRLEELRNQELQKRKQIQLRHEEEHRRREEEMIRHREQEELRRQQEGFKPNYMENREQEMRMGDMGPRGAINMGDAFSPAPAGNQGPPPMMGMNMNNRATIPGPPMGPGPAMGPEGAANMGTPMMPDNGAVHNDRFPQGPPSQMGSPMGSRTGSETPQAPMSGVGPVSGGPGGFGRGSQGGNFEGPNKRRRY
# Sequence of UniProt Q14181 (Q14181 whole entry, looked up): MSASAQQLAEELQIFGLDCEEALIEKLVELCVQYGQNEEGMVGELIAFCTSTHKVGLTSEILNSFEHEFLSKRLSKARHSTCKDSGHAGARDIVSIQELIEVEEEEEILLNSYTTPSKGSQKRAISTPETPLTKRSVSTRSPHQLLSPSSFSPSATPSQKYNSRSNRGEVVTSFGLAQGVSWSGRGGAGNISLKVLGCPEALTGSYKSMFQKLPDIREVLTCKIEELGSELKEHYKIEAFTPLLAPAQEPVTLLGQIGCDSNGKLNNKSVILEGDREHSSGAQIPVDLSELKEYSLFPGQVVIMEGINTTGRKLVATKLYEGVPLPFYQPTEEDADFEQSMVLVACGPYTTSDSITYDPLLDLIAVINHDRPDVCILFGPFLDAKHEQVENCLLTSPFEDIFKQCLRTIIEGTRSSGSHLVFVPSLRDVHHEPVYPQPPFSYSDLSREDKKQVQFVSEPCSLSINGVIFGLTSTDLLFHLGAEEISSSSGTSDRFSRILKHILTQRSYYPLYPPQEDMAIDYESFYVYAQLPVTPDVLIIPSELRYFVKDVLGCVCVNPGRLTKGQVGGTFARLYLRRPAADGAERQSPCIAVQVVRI
# Sequence of UniProt Q5MIZ7 (Q5MIZ7 whole entry, looked up): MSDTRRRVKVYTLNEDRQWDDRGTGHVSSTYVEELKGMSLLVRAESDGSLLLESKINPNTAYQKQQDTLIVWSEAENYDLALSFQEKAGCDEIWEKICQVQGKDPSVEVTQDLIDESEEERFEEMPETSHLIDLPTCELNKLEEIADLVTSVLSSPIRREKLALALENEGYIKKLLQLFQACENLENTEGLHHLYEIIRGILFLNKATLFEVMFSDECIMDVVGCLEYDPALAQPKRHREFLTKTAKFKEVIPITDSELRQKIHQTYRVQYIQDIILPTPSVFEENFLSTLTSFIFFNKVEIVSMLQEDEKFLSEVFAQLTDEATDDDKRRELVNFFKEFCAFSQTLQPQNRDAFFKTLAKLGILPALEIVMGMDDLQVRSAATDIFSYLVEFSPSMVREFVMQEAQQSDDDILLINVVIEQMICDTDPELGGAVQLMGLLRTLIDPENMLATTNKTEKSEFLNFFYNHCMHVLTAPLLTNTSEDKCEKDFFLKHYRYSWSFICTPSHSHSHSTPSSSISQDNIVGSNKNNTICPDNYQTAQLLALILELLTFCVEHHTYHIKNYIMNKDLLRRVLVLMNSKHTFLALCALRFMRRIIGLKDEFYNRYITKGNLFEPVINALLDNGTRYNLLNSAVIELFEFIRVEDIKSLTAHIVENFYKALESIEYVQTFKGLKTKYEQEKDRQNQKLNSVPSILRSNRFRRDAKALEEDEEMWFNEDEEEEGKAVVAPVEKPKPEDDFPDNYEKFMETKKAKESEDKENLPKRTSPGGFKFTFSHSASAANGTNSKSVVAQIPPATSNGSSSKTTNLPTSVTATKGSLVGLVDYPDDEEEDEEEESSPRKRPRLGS
# Sequence of UniProt Q5H8A4 (Q5H8A4 whole entry, looked up): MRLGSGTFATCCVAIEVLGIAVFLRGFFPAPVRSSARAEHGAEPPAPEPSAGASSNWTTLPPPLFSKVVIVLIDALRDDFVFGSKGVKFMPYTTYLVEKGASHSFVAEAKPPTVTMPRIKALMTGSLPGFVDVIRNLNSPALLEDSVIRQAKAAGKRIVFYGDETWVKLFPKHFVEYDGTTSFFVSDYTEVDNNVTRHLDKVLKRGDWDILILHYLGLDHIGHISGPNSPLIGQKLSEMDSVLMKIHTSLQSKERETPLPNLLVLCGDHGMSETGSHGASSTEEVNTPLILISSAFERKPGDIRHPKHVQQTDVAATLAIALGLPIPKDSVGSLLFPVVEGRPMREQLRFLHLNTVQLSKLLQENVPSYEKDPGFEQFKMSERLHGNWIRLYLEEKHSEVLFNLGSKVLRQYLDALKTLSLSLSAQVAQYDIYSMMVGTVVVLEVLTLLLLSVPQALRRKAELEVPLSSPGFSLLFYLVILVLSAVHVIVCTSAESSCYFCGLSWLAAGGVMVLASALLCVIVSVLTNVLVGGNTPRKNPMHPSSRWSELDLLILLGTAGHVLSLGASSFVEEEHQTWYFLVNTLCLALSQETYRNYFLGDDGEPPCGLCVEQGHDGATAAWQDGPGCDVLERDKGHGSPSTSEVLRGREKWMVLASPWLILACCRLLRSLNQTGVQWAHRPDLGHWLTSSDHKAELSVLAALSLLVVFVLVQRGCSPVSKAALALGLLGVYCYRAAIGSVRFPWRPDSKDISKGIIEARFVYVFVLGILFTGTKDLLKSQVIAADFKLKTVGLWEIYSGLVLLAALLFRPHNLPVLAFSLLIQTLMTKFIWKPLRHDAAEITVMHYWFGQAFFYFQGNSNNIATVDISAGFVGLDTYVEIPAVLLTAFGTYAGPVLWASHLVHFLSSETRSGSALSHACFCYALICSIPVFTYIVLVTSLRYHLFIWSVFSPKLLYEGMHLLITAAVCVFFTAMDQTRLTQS
# Sequence of UniProt Q8WUM4 (Q8WUM4 whole entry, looked up): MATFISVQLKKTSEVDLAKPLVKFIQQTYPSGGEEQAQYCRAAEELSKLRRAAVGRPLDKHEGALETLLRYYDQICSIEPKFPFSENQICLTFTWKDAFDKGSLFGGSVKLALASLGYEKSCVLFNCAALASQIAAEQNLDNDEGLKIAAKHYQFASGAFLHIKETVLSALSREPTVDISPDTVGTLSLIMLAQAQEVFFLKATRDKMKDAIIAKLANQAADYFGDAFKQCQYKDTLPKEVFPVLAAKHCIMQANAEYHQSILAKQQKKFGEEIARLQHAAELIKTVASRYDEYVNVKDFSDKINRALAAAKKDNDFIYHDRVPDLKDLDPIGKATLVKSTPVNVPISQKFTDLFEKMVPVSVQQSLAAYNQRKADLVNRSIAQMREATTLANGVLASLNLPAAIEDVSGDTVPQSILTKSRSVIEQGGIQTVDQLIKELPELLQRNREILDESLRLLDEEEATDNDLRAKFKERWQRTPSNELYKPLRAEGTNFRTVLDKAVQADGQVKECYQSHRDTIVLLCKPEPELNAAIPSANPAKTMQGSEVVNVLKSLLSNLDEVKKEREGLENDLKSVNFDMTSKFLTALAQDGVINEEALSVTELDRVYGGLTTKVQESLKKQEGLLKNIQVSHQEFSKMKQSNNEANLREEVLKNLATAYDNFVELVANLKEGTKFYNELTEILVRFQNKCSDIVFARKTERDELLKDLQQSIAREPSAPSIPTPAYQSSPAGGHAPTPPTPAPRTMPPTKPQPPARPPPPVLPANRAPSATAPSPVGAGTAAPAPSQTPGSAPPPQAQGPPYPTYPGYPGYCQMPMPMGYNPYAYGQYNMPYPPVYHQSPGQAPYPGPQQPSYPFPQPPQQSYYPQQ
# Sequence of UniProt P50336 (P50336 whole entry, looked up): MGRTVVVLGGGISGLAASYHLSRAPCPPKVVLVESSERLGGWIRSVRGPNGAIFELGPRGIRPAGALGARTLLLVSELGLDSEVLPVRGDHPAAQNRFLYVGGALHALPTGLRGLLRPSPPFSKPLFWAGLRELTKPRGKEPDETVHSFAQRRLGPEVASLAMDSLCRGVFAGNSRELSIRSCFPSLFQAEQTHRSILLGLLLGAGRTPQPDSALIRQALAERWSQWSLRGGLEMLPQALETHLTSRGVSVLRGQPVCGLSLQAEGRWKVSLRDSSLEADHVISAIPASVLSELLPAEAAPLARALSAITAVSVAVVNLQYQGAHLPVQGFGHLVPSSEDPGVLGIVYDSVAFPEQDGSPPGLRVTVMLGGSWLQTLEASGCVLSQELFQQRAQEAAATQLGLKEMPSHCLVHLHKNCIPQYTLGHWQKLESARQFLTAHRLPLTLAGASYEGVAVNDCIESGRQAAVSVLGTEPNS
# Sequence of UniProt P53801 (P53801 whole entry, looked up): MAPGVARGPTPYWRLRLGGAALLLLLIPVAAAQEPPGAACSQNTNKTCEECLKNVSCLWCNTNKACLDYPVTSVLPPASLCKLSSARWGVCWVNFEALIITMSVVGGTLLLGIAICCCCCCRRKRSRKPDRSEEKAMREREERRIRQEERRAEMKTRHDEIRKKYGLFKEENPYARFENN
Target,log2 fold change [1],log2 fold change (volasertib),log2 fold change [2],log2 fold change (epoxomicin),log2 fold change [3],log2 fold change [4],log2 fold change [5],log2 fold change (rosiglitazone),log2 fold change [6],log2 fold change [7],log2 fold change (saracatinib),log2 fold change (sotrastaurin),log2 fold change (alvocidib),log2 fold change (Tubastatin A),log2 fold change [8],log2 fold change (defactinib),log2 fold change (rucaparib),log2 fold change [9],log2 fold change (encorafenib),log2 fold change [10]
QKI (UniProt Q96PU8),-0.008,-0.1,0.084,0.049,0.022,0.023,0.034,0.041,0.017,-0.172,-0.004,-0.001,-0.106,0.062,-0.044,-0.23 (active),-0.006,-0.036,-0.036,0.004
PTTG1IP (UniProt P53801),-0.223,-0.05,-0.154,-0.017,-0.176,-0.01,-0.041,0.011,0.009,-0.771 (active),0.021,-0.03,0.004,-0.085,0.062,-0.011,0.013,-0.246,-0.052,0.129
POLA2 (UniProt Q14181),-0.114,-0.328 (active),0.051,0.022,-0.008,-0.109,0.1,0.061,-0.057,-0.22,0.035,-0.055,-0.15,0.051,0.096,-0.254,-0.125,0.039,0.06,-0.038
PARP16 isoform 3 (UniProt Q8N5Y8),0.103,-0.025,0.067,0.029,0.006,-0.252 (active),0.061,0.09,-0.008,0.096,0.175,-0.038,-0.054,0.005,-0.009,0.046,0.198,-0.042,-0.087,-0.005
PPOX (UniProt P50336),-0.134,-0.023,-0.017,-0.002,0.109,-0.052,0.008,0.127,-0.164,-0.583 (active),-0.087,0.02,-0.049,-0.045,0.534 (active),-0.07,-0.059,0.274,-0.018,-0.01
PIP4K2A (UniProt P48426),0.602 (active),0.768 (active),-0.055,0.018,-0.049,-0.052,-0.021,-0.009,0.04,0.114,0.048,0.011,0.131,-0.001,0.084,0.166,0.013,-0.132,0.1,-0.056
PSMD2 (UniProt Q13200),0.049,0.089,-0.009,-0.365 (active),0.011,0.07,-0.04,-0.024,0.021,0.055,-0.047,-0.029,0.048,-0.014,-0.033,0.061,0.035,0.01,0.051,0.012
PLD3 (UniProt Q8IV08),-0.369 (active),-0.437 (active),-0.038,0.041,0.052,0.035,0.014,-0.007,-0.027,-0.488 (active),0.034,0.013,-0.024,0.004,0.016,-0.005,-0.094,-0.037,0.007,0.009
PCID2 (UniProt Q5JVF3),-0.032,0.016,0.072,0.027,-0.149,0.035,-0.021,0.064,0.055,-0.086,-0.164,-0.22,0.012,0.006,-0.033,-0.281,0.051,0.008,-0.036,-0.101
PEX7 (UniProt O00628),0.038,0.005,-0.027,0.075,-0.044,-0.01,0.091,-0.045,-0.067,0.023,0.045,0.06,-0.023,0.061,0.005,-0.005,-0.047,0.03,-0.023,-0.039
PRCP (UniProt P42785),-0.265 (active),-0.291 (active),-0.024,-0.002,0.037,0.008,0.014,0.019,0.024,-0.389 (active),0.019,0.054,0.003,-0.01,0.025,-0.009,0.01,-0.035,0.007,0.05
PPP4R3B (UniProt Q5MIZ7),-0.052,-0.284 (active),0.05,-0.011,-0.03,-0.074,-0.001,0.06,-0.074,-0.15,-0.008,-0.05,-0.11,0.022,0.057,-0.023,-0.065,-0.033,0.014,0.003
PDCD6IP (UniProt Q8WUM4),-0.219,-0.694 (active),0.166,0.082,-0.097,-0.06,0.116,0.097,0.043,-0.256,-0.11,-0.227,-0.132,0.048,0.034,-0.141,0.119,0.055,0.138,-0.048
PSMC3 (UniProt P17980),0.032,0.179,-0.021,-0.319 (active),-0.028,0.079,-0.031,-0.038,0.021,0.018,-0.043,-0.035,0.058,0.011,0,0.06,0.033,0.003,0.026,0.004
PIGG (UniProt Q5H8A4),-0.062,0.022,0.037,-0.017,-0.049,-0.022,0.009,0.015,-0.04,0.093,-0.02,-0.015,-0.011,-0.037,0.013,0.175,-0.013,0.27 (active),0.07,-0.057
PSPC1 (UniProt Q8WXF1),-0.046,-0.167,0.1,0.031,0.003,-0.054,0.012,-0.058,0.041,0.029,0.007,-0.062,-0.068,0.041,-0.036,-0.342 (active),0.002,-0.011,0.03,-0.028
